From PubChem
AMA1 RON2 block: inhibitors of Plasmodium falciparum AMA1-RON2 interaction; AlphaScreen AMA1-biotinylated RON2 peptide binding; Potency, µM (highest dose often 58.2 µM), for the others: at the top dose activity change, negative = inhibition, most hits filed as inhibitors; 360,000 compounds, 0.2% hits;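 note: potency is the fitted concentration of half-maximal effect; 0% = vehicle wells and -100% = peptide control; nearly all actives have a fitted effect of over 45% in size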
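AMA1 (3D7) with his tag at 25 nM final met compounds first, then biotinylated RON2 peptide at 25 nM; detection used donor plus acceptor beads, 10 µg/mL apiece, read by AlphaScreen after 30 min at room temperature.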
Cycloheximide cs: affects cycloheximide protein synthesis inhibition readout, counter-screen; cell reporter, cycloheximide protein synthesis inhibition counterscreen; max response, %; 300,000 compounds, 12% hits; in the data active = max response mostly above about 13%, no sharp cut-off; inactive = mostly below about 14%; note: read at 38.3 µM for the half of the compounds with a filed dose; 0% is about no effect
Pf growth 96h: inhibits malaria parasite growth, 96 h | P. falciparum luciferase reporter growth, 96 h | Potency, µM (highest dose often 28.7 µM), for the others: at the highest dose activity change, negative = inhibition, most hits filed as inhibitors | 320,000 compounds, 6.9% hits | AID 504834; note: potency is the fitted concentration of half-maximal effect; % is set by controls: 0 for no effect and ±100 for the full control effect
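96 h incubation, 37 C, 5% CO2, of luciferase-reporter P. falciparum-infected RBCs (2% hematocrit, 0.05% parasitemia final) with test compounds; endpoint luminescence.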
Pf growth 48h: P. falciparum growth inhibition at 48 hours (one generation); P. falciparum luciferase growth in erythrocytes, 48 h; Potency, µM (series often up to 28.7 µM), for the others: top-dose activity change, negative = inhibition, actives largely listed as inhibitors; 310,000 compounds, 5.9% hits; AID 504832; note: potency is the fitted concentration of half-maximal effect; % is set by controls: 0 for no effect and ±100 for the full control effect
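First compound was added to culture medium, then infected red cells at 0.1% parasitemia and 2% hematocrit (final). After incubation at 37 C under 5% CO2, luciferase detection reagent was dispensed and light output recorded.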
Shiga toxin inh: Shiga toxin inhibition. Vero cells, Shiga toxin protein synthesis inhibition reporter. inhibition, % at 38.7 µM. 290,000 compounds, 9.2% hits. AID 2315; in the data active = inhibition mostly above about 28%, no sharp cut-off; inactive = mostly below about 43%; note: 0% is about no effect
HCV inhibitor: HCV inhibition; AID 651820; Huh7.5.1 HCVcc-Cre infection, luciferase reporter, 44 h; 340,000 compounds, 3.4% hits; Potency, µM (doses to about 41.8 µM), for the others: top-dose activity change, negative = inhibition, usual class: inhibitors; note: potency is the fitted concentration of half-maximal effect; % is set by controls: 0 for no effect and ±100 for the full control effect
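After 44 h co-culture of compound, cells and HCVcc-Cre (~0.5 moi), substrate is added for 15 min at room temperature and luciferase measured over 15 sec. Cells were seeded at 1,000/well and pre-cultured 4 h.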
Starred values were filed as active, the others as inactive; ? = inconclusive; nt = not tested or not shown; [ ] = remark or other dose. A selection: hits, their analogues and other compounds. The true share with any hit is near 21%. Unless noted, calls come from the whole dose curve; as a rule, active = well fitted curve in the direction sought with a large enough effect; inconclusive = small, poorly fitted or top-dose-only effect, or another doubt; inactive = no such curve, though single readings can be large; an effect the other way counts as inactive or inconclusive.

SMILES	AMA1 RON2 block	Cycloheximide cs	Pf growth 96h	Pf growth 48h	Shiga toxin inh	HCV inhibitor
Cc1ccc(S(=O)(=O)NCCC(=O)NC2CCC(C)CC2)cc1 (stereo unspecified)	-5.7%	nt	?	-2.5%	nt	-10.4%
CCCCN1C(=O)C(=O)N(CC(=O)Nc2sc(CC)cc2C(=O)OCC)C1=O	39.9%	nt	-2.8%	6.1%	nt	?
COc1ccc(C2=NOC(C(=O)Nc3ccc(C(C)=O)cc3)C2)cc1OC (stereo unspecified)	-8.2%	29.1*	137.0%	-13.5%	74.8*	9.9%
c1cc(Nc2ncnc3sccc23)cc(-c2nnc3n2CCCCC3)c1	-8.5%	12.6	?	?	16.2	10µM*
CCCS(=O)(=O)c1c(S(=O)(=O)CCC)c2cc(-c3ccncc3)ccn2c1C(=O)OC	3.7%	-1.1	-17.9%	?	6.4	-27.9%
CC(=O)Nc1ccc(S(=O)(=O)Nc2cc(S(=O)(=O)N3CCCCC3)ccc2O)cc1	71.8%	nt	2.8%	?	nt	3.8%
COc1cc(CNCc2ccccn2)ccc1OCc1ccc(Cl)cc1	-3.3%	15.8	-27.0%	?	36.2	-4.5%
Cc1cc(S(=O)(=O)N2CCN(c3ccccc3F)CC2)ccc1-n1cnnn1	8.7%	-4.4	11.7µM*	-14.1%	3.4	?
O=C(COc1ccc(/C=N/NC(=O)c2cccnc2)cc1)Nc1ccccc1	13.9%	29.0*	-4.8%	14.5%	24.7	12.8%
CC(C)n1c(NCc2cc(Cl)ccc2O)nc2ccccc21	-16.3%	-9.7	26.2%	nt	-19.2	?
Cc1ccccc1OCCCC(=O)Nc1nccs1	-0.6%	-0.6	-4.6%	nt	-8.3	11.2µM*
CCCCN=C1CC(C)(C)CC(=O)/C1=C(/O)CCC	9.5%	7.5	?	?	-1.5	?
CN(C)S(=O)(=O)c1ccc(C(=O)NCCOc2ccc(F)cc2)cc1	-7.6%	42.2*	nt	105.6%	84.1*	?
Cc1ccc(S(=O)(=O)N2CCC(C(=O)NCc3ccccc3CN3CCCC3)CC2)cc1	7.6%	nt	nt	nt	nt	-9.3%
Cc1nnc(-c2ccc(N3CCCCCC3)c([N+](=O)[O-])c2)o1	-5.8%	14.8*	?	-3.9%	50.3*	-5.9%
Cc1nn(CCC(N)=O)c2nc(-c3cccs3)cc(C(F)(F)F)c12	2.8%	-1.5	?	8.6%	12.9	10µM*
O=C(O)C1=NN(c2cc(Cl)c(S(=O)(=O)O)cc2Cl)C(=O)C1	2.82µM*	nt	nt	nt	nt	19.5%
CCCCCC(=O)N1C[C@@H](O)[C@H](n2cc(-c3ccc(F)cc3)nn2)C[C@@H]1c1ccccc1	-3.5%	nt	nt	nt	nt	nt
C=CCNC(=O)c1nc2ccccc2s1	0.3%	50.9*	142.6%	223.4%	118.4*	-5.4%
OCCC1CN(Cc2ccc3c(c2)CCO3)CCN1C1CCCC1 (stereo unspecified)	-12.6%	-1.6	38.4%	14.1%	-12.9	-10.3%
O=C(C1CC1)N(Cc1ccco1)c1nc(-c2ccccc2)cs1	0.0%	8.3*	?	?	4.9	?
CCc1ccc(-c2cc(C)no2)cc1S(=O)(=O)N1CC(=O)Nc2ccccc21	4.9%	-4.0	53.9%	-23.3%	-5.2	1.8%
CCOC(=O)C1=CN(C(=O)OC(C)(C)C)C(CN2C(=O)COCC2=O)C1 (stereo unspecified)	nt	1.4	nt	nt	-5.8	nt
COC(=O)c1ccc(NC(=O)CCc2c(C)nc3ncnn3c2C)cc1	8.6%	-3.4	13.3%	-10.0%	13.9	10.9%
COc1ccc(C(=O)[C@H]2[C@H]3C(=O)N(c4ccc(C)cc4)C(=O)[C@H]3C3C=CC=NN32)cc1 (stereo partly specified)	-11.0%	18.8*	183.6%	-80.6%	32.1	9.0%
SMILES	AMA1 RON2 block	Cycloheximide cs	Pf growth 96h	Pf growth 48h	Shiga toxin inh	HCV inhibitor
O=C(C1CC1)N1N=C(c2ccc(Cl)cc2)CC1(O)C(F)(F)F (stereo unspecified)	12.7%	1.0	32.4%	-2.3%	3.4	-20.3%
CCOC(=O)N1CCC(NC(=O)c2cc3cc4cc(OC)ccc4nc3o2)CC1	7.4%	-2.3	7.38µM*	2.94µM*	-4.7	?
Clc1cccc(Cl)c1Cn1cnc(=NCc2ccco2)c2[nH]cnc21	-23.0%	21.8*	nt	14.7µM*	38.3	-12.4%
CC(NC(=O)c1ccccc1Cl)NC(=O)c1ccccc1Cl	12.7%	-0.8	10.3%	10.5%	-10.6	14.9%
CCCN1C(=O)SC(CC(=O)Nc2ccccc2)C1=O (stereo unspecified)	2.3%	1.1	?	24.2%	22.1	24.6%
CCCOc1ccc(CNC(=S)Nc2ccccc2)cc1Cl	49.1%	5.0	-0.7%	nt	19.1	15.8µM*
CC(=O)c1c(C)[nH]c(C(=O)COC(=O)CCSc2ccccc2)c1C	-8.2%	-1.6	14.7%	10.1%	-5.6	5.2%
N=C1/C(=C\c2ccc(OC(=O)c3ccc(F)cc3)cc2)C(=O)N=C2SC(N3CCCC3)=NN12	100.8%	15.3	?	-0.8%	11.2	11.1%
CCCCC(=O)NC(=S)Nc1cccc(NC(=O)CC)c1	-13.0%	-0.9	36.6%	21.8%	-2.7	6.2%
O=C(CC1SC(=Nc2ccccc2)N(CCCO)C1=O)Nc1ccc(Cl)cc1 (stereo unspecified)	?	2.6	?	-23.0%	-6.4	-29.4%
Cc1ccc(S(=O)(=O)Nc2cc(Br)cc3cccnc23)cc1	nt	14.2	nt	nt	-11.4	nt
CCC(=O)Nc1nc2cc(OC)ccc2s1	-4.2%	55.4*	-16.9%	241.1%	183.5*	-24.6%
CC(c1ccccn1)N(Cc1ccco1)C(=S)Nc1cccc(F)c1 (stereo unspecified)	106.7%	15.9	?	10.8%	-2.5	20.3%
CN1CCN(C(=O)C(C(=O)c2ccc(F)cc2)n2ccccc2=O)CC1 (stereo unspecified)	19.3%	-3.8	2.33µM*	11.0%	16.6	28.5%
Cc1cc(C(=O)NCC(=O)OC(C)C(=O)N2CCOCC2)ccc1[N+](=O)[O-] (stereo unspecified)	7.9%	nt	7.38µM*	?	nt	6.0%
Cc1noc(C)c1-c1ccc2ncnc(NCc3cccc(-c4ccccc4)c3)c2c1	nt	9.7	3.7µM*	?	3.5	nt
O=c1c(-c2ccc(O)cc2O)coc2cc(O)cc(O)c12	-23.4%	1.9	1.17µM*	86.7%	6.1	-11.2%
Cc1cccc(NC(=S)NC(=O)C2CC2)c1	nt	44.6*	?	-13.0%	35.5*	nt
COc1ccc(NC(=O)c2sc3ncnc(N4CCN(c5ccccn5)CC4)c3c2C)cc1Cl	0.0%	9.4	?	6.57µM*	12.4	6.31µM*
c1ccc(-c2ccc(-c3ccccn3)s2)nc1	13.7%	45.4*	495.3%	384.2%	132.4*	?
Cc1ccc2cc(CN(CC3CCCO3)C(=O)Nc3ccccc3F)c3nnnn3c2c1 (stereo unspecified)	1.8%	45.0*	?	41.9%	83.6*	-6.3%
Cc1ccccc1OCCOC(=O)c1cc(S(=O)(=O)N2CCCCC2)ccc1N1CCOCC1	-27.6%	nt	?	13.1µM*	nt	11.2µM*
C/C(Cc1ccccc1)=N\NC(=O)CNC(=O)COc1cccc(C)c1	13.7%	-2.2	8.0%	-9.4%	21.7	13.1%
Cc1cccc(OCC(=O)NCc2ccccc2)c1	-8.7%	5.9	9.28µM*	24.0%	12.1	18.2%
